Screening data deposited in PubChem BioAssay by National Center for Advancing Translational Sciences (NCATS).
SW480 rerep – inducers of DNA re-replication in SW480 colon cancer cells | Potency, µM (top dose mostly 46.1 µM), inactives show at the highest dose re-replication activation, hits mostly activators | SW480 DNA re-replication, Hoechst DNA content imaging, 48 h | 340,000 compounds, 1.8% hits; further: % of control where 0% means no effect; nearly all actives have a fitted effect of over 55% in size
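Hoechst fluorescence of nuclei (405 nm excitation, 500-530 nm emission) measured by plate-scanning imager after 48 hr compound exposure at 37 C; re-replication scored as increased number of nuclei with elevated intensity.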
MCF10A rereplic – inducers of DNA re-replication in MCF 10A breast cells. MCF 10A DNA re-replication, Hoechst nuclear intensity, 48 h. 350,000 compounds, 2.9% hits. Potency, µM (doses to about 46.1 µM), for inactives: at the highest dose activity, positive = re-replication, usual class: activators; further: % of control where 0% means no effect; nearly all actives have a fitted effect of over 50% in size
KB-3-1 cytotox – kills parental KB-3-1 adenocarcinoma cells | 400,000 compounds, 1.4% hits | Potency, µM (series often up to 46.1 µM), hits mostly cytotoxic | KB-3-1 viability, CellTiter-Glo ATP luminescence, 72 h | AID 1347075; further: on the % scale 0 is the no-effect control and ±100 the full control effect; nearly all actives have a fitted effect of over 60% in size
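KB-3-1 parental drug-naive adenocarcinoma cells in DMEM/10% FBS, incubated 72 h at 37 C with pin-transferred compounds across a concentration series. Viability by CellTiter-Glo luminescence; concentration-response curves fitted after normalization.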
HT1080NT lethal – kills 2HG-producing HT-1080-NT fibrosarcoma cells. Potency, µM (doses to about 46.1 µM), without a hit: top-dose activity, negative = less viability, most hits filed as cytotoxic. 360,000 compounds, 1.6% hits. HT-1080-NT fibrosarcoma viability, CellTiter-Glo ATP luminescence, 48 h;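 further: NT is the 2HG producing partner of a matched IDH1 knockdown line; 0% = DMSO-treated cells and -100% = media-only wells without cells; nearly all actives have a fitted effect of over 55% in size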
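HT-1080-NT; 750 cells/well; 5% FBS RPMI; 48 h compound, 37 degrees C; CellTiter-Glo luminescence; curve fitting and curve-class assignment.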
HT1080 IDH1KD tx – kills HT-1080 cells with IDH1 knockdown; 360,000 compounds, 2% hits; HT-1080 IDH1 knockdown viability, ATP luminescence, 48 h; Potency, µM (top dose mostly 46.1 µM), without a hit: at the top dose activity, negative = toxicity, usual class: cytotoxic; AID 686971;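 further: 0% = DMSO wells and -100% = cell-free medium wells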
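Viability of IDH1-knockdown HT-1080 fibrosarcoma cells was assessed by CellTiter-Glo after 48 h at 37 °C with titrated compound; concentration-effect curves were classified by fit quality and response size.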
KB-V1 cytotox – KB-V1 MDR subline cytotoxicity; KB-V1 MDR cells viability, CellTiter-Glo, 72 h; Potency, µM (doses to about 46.1 µM), most hits filed as cytotoxic; 400,000 compounds, 3.4% hits; further: on the % scale 0 is the no-effect control and ±100 the full control effect; nearly all actives have a fitted effect of over 60% in size
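KB-V1 cells (P-gp-expressing MDR subline of KB-3-1) in phenol-red-free DMEM with 10% FBS were exposed to library compounds over a concentration series for 72 h at 37 degrees C. Viability read by CellTiter-Glo luminescence; concentration-effect curves fitted after normalization.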
* hit, by the source's call; i = inactive; ? = inconclusive; . = not tested or not shown; [ ] = dose if it differs, or a comment. The list is not random: actives were taken first. Their share in the collection is about 7.9%. The call rests on the fitted dose curve; in most records, active means well fitted curve in the direction sought with a large enough effect; inconclusive means small, poorly fitted or top-dose-only effect, or another doubt; inactive means no such curve, though single readings can be large; an effect the other way counts as inactive or inconclusive. Potency means the concentration at half of the fitted maximal effect.

SMILES | SW480 rerep | MCF10A rereplic | KB-3-1 cytotox | HT1080NT lethal | HT1080 IDH1KD tx | KB-V1 cytotox
COC(=O)c1ccc(Oc2nc(NC(C)C)nc(NC(C)C)n2)cc1 | -6% | 12% | i | 8% | 14% | i
COc1ccc(CNC(=O)c2cc3c(=O)n4cccc(C)c4nc3n(CC3CCCO3)c2=N)cc1 (stereo unspecified) | 4.1µM* | 8.2µM* | i | -15% | -10% | i
O=S(=O)(N1CCCCC1)N1CCN(CC(O)COc2ccc3cc(Br)ccc3c2)CC1 (stereo unspecified) | 1% | -2% | ? | -15% | -28% | ?
C[C@@H]1CN([C@H](C)CO)C(=O)CCCn2nncc2CO[C@@H]1CN(C)S(=O)(=O)c1ccc(Cl)cc1 | . | . | i | -17% | -9% | i
CC(C)(C)c1ccc(-c2nc(SCC(=O)Nc3ccccc3F)n3[nH]c(=O)cc3n2)cc1 | . | . | i | . | . | ?
COc1ccccc1-c1nnc(SC2CCc3ccccc3NC2=O)s1 (stereo unspecified) | 5% | -2% | i | 3% | -14% | 5.8µM*
CC(O)(CS(=O)(=O)Cc1ccc(Cl)cc1)C(=O)Nc1cccc(C(F)(F)F)c1 (stereo unspecified) | -1% | -19% | i | ? | 13µM* | i
NS(=O)(=O)c1cccc(NC(=O)CSc2nnnn2-c2ccccc2)c1 | 112% | ? | i | 19% | -7% | ?
COc1ccccc1NC(=O)CSc1nc(O)cc(=O)n1-c1ccccc1OC | 11% | 15µM* | i | -17% | -2% | i
Cc1[nH]c(C)c(S(=O)(=O)NCc2ccco2)c1C(=O)N1CCCCC1 | ? | 0% | i | 6% | 9% | i
CN(C)c1ccc(C(C(=O)NC2CCCC2)N(Cc2cccnc2)C(=O)c2snc(C(N)=O)c2N)cc1 (stereo unspecified) | 1% | 10% | i | 6% | 9% | i
Cc1cccn2c(=O)c3cc(C(=O)NCc4ccc(F)cc4)c(=N)n(CC4CCCO4)c3nc12 (stereo unspecified) | ? | 15% | i | -4% | 0% | i
COc1cc(NC(=O)c2ccc(C)c(Cl)c2)ccc1NC(=O)c1cc2ccccc2o1 | . | . | i | . | . | i
Nc1ncnc2c(C3OC(CO)C(O)C3O)scc12 (stereo unspecified) | ? | ? | 0.1µM* | 0.26µM* | 0.037µM* | ?
O=C(CCC(=O)Nc1cc(C(F)(F)F)ccc1Cl)N/N=C\c1cc([N+](=O)[O-])ccc1O | 15µM* | ? | i | ? | -13% | i
COCCCn1nnnc1SCC(=O)Nc1nc(C)c(C)s1 | -6% | 2% | i | -1% | -16% | i
CN1C(=O)Nc2cccc3cccc1c23 | -10% | 8% | 1µM* | -17% | -8% | 0.46µM*
Cc1cccc(-c2nc(CN3CCCC(C(=O)NC4CCCCC4)C3)c(C)o2)c1 (stereo unspecified) | 8% | ? | ? | ? | ? | 21µM*
CCOC(=O)c1cc(-c2ccc(F)cc2)n(CC(=O)NC2CCCCCC2)c1C | . | . | i | . | . | ?
COc1ccc(NC(=O)Cc2ccc(-c3ccccc3)cc2)cn1 | ? | ? | ? | 9.2µM* | 23µM* | 13µM*
C=CCn1cccc(C(=O)Nc2cc(OC)cc(OC)c2)c1=O | 12% | 17% | i | -6% | 1% | i
Cc1ccc2nc(NCc3ccccc3)[nH]c2c1 | 5.2µM* | ? | 5.2µM* | 5.8µM* | 3.7µM* | 5.8µM*
CCCNC(=O)C1(C)CCCN(C(=O)c2cc(F)cc(F)c2)C1 (stereo unspecified) | . | . | i | 2% | 9% | i
COc1cc(-c2noc(C)c2C#CCCN2C(=O)c3ccccc3C2=O)cc(OC)c1OC | . | . | i | . | . | i
O=C(Nc1ccc([N+](=O)[O-])cc1)c1ccc(Cn2cc([N+](=O)[O-])cn2)cc1 | -165% | ? | i | ? | ? | i
SMILES | SW480 rerep | MCF10A rereplic | KB-3-1 cytotox | HT1080NT lethal | HT1080 IDH1KD tx | KB-V1 cytotox
O=C(CSc1nc(C2CC2)nc2ccccc12)N1CCCCC1 | 15% | 28% | i | -15% | -18% | i
CC(C)OCCCn1c(=NC(=O)c2cccs2)c(C#N)cc2c(=O)n3ccccc3nc21 | 21µM* | 12µM* | i | 2% | 7% | ?
O=C(CN1CCN(S(=O)(=O)c2ccccc2)CC1)Nc1ccccc1Cl | 1% | ? | . | -6% | -3% | .
C[C@@H]1CCCCO[C@H](CN(C)Cc2ccc(C(F)(F)F)cc2)[C@H](C)CN([C@@H](C)CO)C(=O)c2cc(NC(=O)Cc3ccccc3)ccc2O1 | . | . | ? | 16µM* | 18µM* | 26µM*
COc1cccc(Cn2nnc(C(=O)Nc3cc(C)ccc3C)c2N)c1 | . | . | i | . | . | i
Nc1ccccc1C(=O)NC(=O)Nc1ccc(Oc2ncc(Br)cn2)c(Cl)c1 | 0.52µM* | ? | 0.21µM* | ? | ? | 0.13µM*
CN(C)c1ccc(/C=C/c2cccc3ccccc23)cc1 | . | . | i | . | . | i
COC(=O)c1cccc(C(=O)Nc2ccc(C)cc2Br)n1 | -11% | 5% | i | 1% | 6% | 15µM*
O=C(Nc1nccs1)c1cnccn1 | -8% | 20% | i | 7% | 26% | i
Cc1c(N=Nc2c(-c3ccc([N+](=O)[O-])cc3)[nH]n(C(N)=S)c2=O)cccc1[N+](=O)[O-] | ? | ? | 21µM* | ? | ? | 16µM*
N=c1c2c(-c3ccccc3)c(-c3ccccc3)n(Cc3ccco3)c2ncn1CCCN1CCOCC1 | ? | ? | 21µM* | ? | 13µM* | 21µM*
CC(C)C(=O)c1cn(CC(=O)NCc2ccco2)c2ccccc12 | ? | -2% | i | 6% | 13% | i
CCc1cc(-c2n[nH]c(=S)n2-c2ccccc2C)cs1 | ? | -3% | i | 11µM* | ? | 18µM*
COc1ccc(N(CC(=O)Nc2ccc(C)cc2)S(=O)(=O)c2c(C)noc2C)cc1 | -4% | 0% | i | -18% | -12% | i
CN(C)CC(O)COC(c1ccc(Cl)cc1)c1ccc(Cl)cc1 (stereo unspecified) | 9% | 0% | i | 21µM* | ? | i
c1ccc2c(c1)nc(N1CCOCC1)c1c3ccccc3[nH]c21 | ? | 3.7µM* | i | 9% | -1% | 21µM*
CC(C)(C#N)c1cc(Cn2cncn2)cc(C(C)(C)C#N)c1 | -3% | -1% | . | . | . | .
CN(C)c1ccc(/C=C/c2ccnc3c(Cl)cccc23)cc1 | . | . | 16µM* | . | . | ?
Cc1cc2nc(N3C(=O)CNC3=S)sc2cc1C | ? | 15µM* | ? | -22% | -16% | 16µM*
C=CCc1cccc2cc(C(=O)NCCc3c(C)[nH]c4c(C)cccc34)c(=O)oc12 | . | . | i | . | . | i
